Assay results as given in PubChem BioAssay (EPA / NIEHS).
Inconclusive results are not listed. The source made the active and inactive calls. How the source made its calls: active means hit-call score of the fitted dose curve at least 0.9, where 1 is the maximum; inconclusive means response in the unintended direction; inactive means score below 0.9.

Assay: ACEA_ER_AUC_viability: ACEA Biosciences xCELLigence Real-Time Cell Analysis on Estrogen Receptor Agonism for Viability (AID 2283782);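 further: continuous compound exposure with impedance area under curve over 80 h; hit means loss of impedance signal meaning reduced cell growth or viability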
How it was run: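 T-47D human breast cells in phenol red-free RPMI1640 with 10% charcoal-stripped FBS were dosed with an 8-point 1:4 dilution series from 100 uM top final concentration, in duplicate. Impedance-based growth was followed for 80 h; AUC analysed versus DMSO.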

Row | SMILES | outcome | AC50
1 | CC(=O)c1ccc(C)cc1 | inactive | –
2 | O=C(O)c1cc(C(=O)O)c(C(=O)O)cc1C(=O)O | inactive | –
3 | O=S(=O)(O)CCCN1CCOCC1 | – | 36.6 µM (active)
4 | CC1=CC(C)C(C=O)C(C)C1 (centres undefined) (tested in a mixture with another compound) | – | 50 µM (active)
5 | C=C(C)C(=O)OCCOCCOC(=O)C(=C)C | – | 21.2 µM (active)
6 | CCC(CC)CO | inactive | –
7 | CC1(C)CC(=O)CC(C)(C)N1 | inactive | –
8 | CC(C)(O)CCc1ccccc1 | inactive | –
9 | CCCCCCCCCCCCOC(C)=O | inactive | –
10 | CC(C)CCCC(C)(C)O | inactive | –
11 | CCOC(=O)COC(=O)c1ccccc1C(=O)OCC | inactive | –
12 | Cc1ccc(C(C)(C)O)cc1 | inactive | –
13 | [Cu+] | inactive | –
14 | CCC(C)(C)c1cc(O)c(C(C)(C)CC)cc1O | – | 72.7 µM (active)
15 | O=C1CCC(=O)N1 | – | 50 µM (active)
16 | O=C1OCc2ccccc21 | inactive | –
17 | NNC(=O)OCc1ccccc1 | inactive | –
18 | NCCCOCCOCCOCCCN | – | 86.7 µM (active)
19 | CC1=CC[C@@H](C(C)(C)O)CC1 | inactive | –
20 | CC(CO)c1ccccc1 (centres undefined) | inactive | –

Row | SMILES | outcome | AC50
21 | CCCCCCC(O)CCOC(C)=O (centres undefined) | inactive | –
22 | O=S1(=O)CC(Cl)(Cl)C(Cl)(Cl)C1 | – | 1.42 µM (active)
23 | c1ccc2c(c1)-c1ccc3ccc4cccc5cc-2c1c3c45 | inactive | –
24 | C=CC(C)(CCC=C(C)C)OC(=O)CC (centres undefined) | – | 50 µM (active)
25 | CCC=C(C)C=O | inactive | –
26 | O=S1(=O)CC=CC1 | inactive | –
27 | C/C=C(\C)C(=O)OC/C=C(\C)CCC=C(C)C | – | 78.2 µM (active)
28 | CCOC(=O)CCCCCCCCC(=O)OCC | inactive | –
29 | ClCCOCCOCCCl | inactive | –
30 | CCO[Si](CCC#N)(OCC)OCC | inactive | –
31 | NC(=O)c1cnccn1 | inactive | –
32 | CC(C)C(=O)OCC=Cc1ccccc1 | inactive | –
33 | C=C1CC[C@H]2O[C@]2(C)CC[C@@H]2[C@@H]1CC2(C)C | inactive | –
34 | CCCCCCCCSCc1cc(C)c(O)c(CSCCCCCCCC)c1 | inactive | –
35 | C=COCC1CCC(COC=C)CC1 (centres undefined) | inactive | –
36 | CC(C)Cc1ccc(C(C)C(=O)O)cc1 (centres undefined) | inactive | –
37 | CCOC(=O)CC(C)C | inactive | –
38 | N[C@@H](CCC(=O)O)C(=O)O | inactive | –
39 | CC1(C)CC(N)CC(C)(CN)C1 (centres undefined) | inactive | –
